About 83,000 compounds went through this panel and 20% of them were active in at least one assay; those are over-represented in the sample as a whole.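 Note: values are percent growth. 100 is the growth of untreated cells, values between 100 and 0 indicate rising inhibition; between -100 and 0 indicates cell death.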 Unmarked numbers belong to inactive results. The source made the active and inactive calls. The calls were made as follows: active = growth percent below 10; inactive = the rest.

The values below come from PubChem BioAssay (NCI).

The first assay deals with SR leukemia. The assay is described as follows: NCI-60 one-dose screen, 48 h (100 = growth as untreated, 0 = no growth, -100 = all killed). The conditions noted are these: 10 µM unless noted.
With `N#CC1(O)CCCCC1`, the growth is 91.6%.
With `CCCCCCCCNC(=O)C(C)C`, the growth was 102%.
Take `NNc1ncccn1`: the growth is 98.2%.
For `COc1ccc(/C=C\C(=O)/C=C/c2ccc(OC)cc2)cc1`, the growth is 17.7%.
`Cc1cc(C(=O)NN)c(C#N)c(=O)[nH]1`: the growth is 116%.
Still for that read-out and setting: next, `CC(=O)c1ccc(C)cc1`: 112%; `O=C(Nc1ccc([N+](=O)[O-])cc1)C(=O)Nc1ccc([N+](=O)[O-])cc1`: 101%.
The same measure, in the same setting: next, `NC(CSSCC(N)C(=O)O)C(=O)O` (centres undefined): -20.7% (active); `CC(C)C(C)(C)C(=O)C(C)(C)C(C)(C)C`: 100%; `C=C1C(=O)C2CCN1CC2`: 26.1%.
Same read-out and setting: in the case of `CC12CCC3c4ccc(O)cc4CCC3C1CCC2=O` (centres undefined) it was 67.4%; in that of `CC(=O)CSc1ncnc2nc[nH]c12`, 87.8%; in that of `O=[N+]([O-])c1c(Cl)ncnc1Cl`, 96%.
Turning to `CCCCCCCCCCCCCCCCCCSC(=N)N`, the growth is -13.5% (active).
`O=Cc1ccc(O)c(O)c1`: the growth was 82.9%.
Same read-out and setting: in the case of `O=[n+]1ccn([O-])c2ccccc21` it was 78.3%.
For the compound `Nc1ccc(F)c(Cl)c1F`, the growth was 101%.
Still for that read-out and setting: next, `S=C(NCc1ccccc1)N1CCC(CCCC2CCN(C(=S)NCc3ccccc3)CC2)CC1`: 93.2%; `Clc1ncnc2nc[nH]c12`: 102%; `CC(C)Sc1ncnc2nc[nH]c12`: 122%.
On to `NNc1ncnc2nc[nH]c12`, for which the growth was 32.5%.
Still for that read-out and setting: next, `CCOC(=O)CNC`: 93.2%; `C=CC1=NC(C)(C)CC(C)O1` (centres undefined): 113%.
Same read-out and setting: in the case of `O=C(CC(CC(=O)c1ccccc1)c1ccccn1)c1ccccc1` it was 92.9%; in that of `CC(=O)OC/C(C)=C\CC(C)COC(C)=O` (centres undefined), 83%.
Still for that read-out and setting: next, `OCc1cccnc1`: 95.1%; `COc1cccc(N=CNc2cccc(OC)c2)c1`: 93.6%.
Consider `O=C(Nc1c(Cl)cc(Cl)cc1Cl)ON=C1CCCCC1`, for which the growth is 98.4%.
`Cc1nc(C)c(C(=O)O)cc1C(=O)O`: the growth was 100%.
For the compound `C=CC(C)C(C)(C)O` (centres undefined), the growth is 97.6%.
On the same count and under the same terms, in the case of `CCC(/C=C\C(C)=O)CC` it was 101%; in that of `O=[N+]([O-])c1ccc(-c2nc(N(CCO)CCO)c3ccccc3n2)o1`, 2.69% (active); in that of `COC(=O)c1ccccc1C(=O)c1c(C)cc(C)cc1C`, 79.6%.
`Cc1ccc(O)c(N)c1`: the growth was 113%.
Same read-out and setting: in the case of `CC(=O)c1cccc(N(C)S(=O)(=O)c2ccc(C)cc2)c1` it was 44.7%; in that of `O=C1CSc2ccccc2N1`, 105%; in that of `Cn1c(=O)c2[nH]c(CCCCC(=O)O)nc2n(C)c1=O`, 112%.

A further assay deals with RPMI-8226 leukemia. The assay is described as above. The following applies: 10 µM unless noted.
As for `N#CC1(O)CCCCC1`, the growth was 105%.
On the same count and under the same terms, next, `CCCCCCCCNC(=O)C(C)C`: 99.1%; `NNc1ncccn1`: 108%; `COc1ccc(/C=C\C(=O)/C=C/c2ccc(OC)cc2)cc1`: -20% (active).
Still for that read-out and setting: in the case of `Cc1cc(C(=O)NN)c(C#N)c(=O)[nH]1` it was 91.2%; in that of `CC(=O)c1ccc(C)cc1`, 113%; in that of `O=C(Nc1ccc([N+](=O)[O-])cc1)C(=O)Nc1ccc([N+](=O)[O-])cc1`, 105%.
For `NC(CSSCC(N)C(=O)O)C(=O)O` (centres undefined), the growth is 53.6%.
For `CC(C)C(C)(C)C(=O)C(C)(C)C(C)(C)C`, the growth was 96.1%.
On the same count and under the same terms, next, `C=C1C(=O)C2CCN1CC2`: 93.8%; `CC12CCC3c4ccc(O)cc4CCC3C1CCC2=O` (centres undefined): 98.8%.
The same measure, in the same setting: next, `CC(=O)CSc1ncnc2nc[nH]c12`: 76.6%.
For `O=[N+]([O-])c1c(Cl)ncnc1Cl`, the growth is 96.2%.
`CCCCCCCCCCCCCCCCCCSC(=N)N`: the growth is 61.7%.
On the same count and under the same terms, next, `O=Cc1ccc(O)c(O)c1`: 87.5%; `O=[n+]1ccn([O-])c2ccccc21`: 78.9%.
Regarding `Nc1ccc(F)c(Cl)c1F`, the growth is 93.7%.
On the same count and under the same terms, next, `S=C(NCc1ccccc1)N1CCC(CCCC2CCN(C(=S)NCc3ccccc3)CC2)CC1`: 75.5%.
Same read-out and setting: in the case of `Clc1ncnc2nc[nH]c12` it was 88.8%.
With `CC(C)Sc1ncnc2nc[nH]c12`, the growth was 118%.
On the same count and under the same terms, next, `NNc1ncnc2nc[nH]c12`: 13.4%; `CCOC(=O)CNC`: 99.7%; `C=CC1=NC(C)(C)CC(C)O1` (centres undefined): 105%.
On to `O=C(CC(CC(=O)c1ccccc1)c1ccccn1)c1ccccc1`, for which the growth was 96.8%.
As to `CC(=O)OC/C(C)=C\CC(C)COC(C)=O` (centres undefined), the growth was 94.2%.
Consider `OCc1cccnc1`, for which the growth was 102%.
The same measure, in the same setting: in the case of `COc1cccc(N=CNc2cccc(OC)c2)c1` it was 92%; in that of `O=C(Nc1c(Cl)cc(Cl)cc1Cl)ON=C1CCCCC1`, 105%; in that of `Cc1nc(C)c(C(=O)O)cc1C(=O)O`, 106%.
In the case of `C=CC(C)C(C)(C)O` (centres undefined), the growth is 109%.
The same measure, in the same setting: in the case of `CCC(/C=C\C(C)=O)CC` it was 97.6%; in that of `O=[N+]([O-])c1ccc(-c2nc(N(CCO)CCO)c3ccccc3n2)o1`, 4.26% (active); in that of `COC(=O)c1ccccc1C(=O)c1c(C)cc(C)cc1C`, 93.5%.
Consider `Cc1ccc(O)c(N)c1`, for which the growth is 55.7%.
On the same count and under the same terms, in the case of `CC(=O)c1cccc(N(C)S(=O)(=O)c2ccc(C)cc2)c1` it was 102%.
Turning to `O=C1CSc2ccccc2N1`, the growth is 95.2%.
On to `Cn1c(=O)c2[nH]c(CCCCC(=O)O)nc2n(C)c1=O`, for which the growth is 91.2%.
